Assay outcomes from PubChem.
DT40 TDP1 CPT = DT40-hTDP1 cell growth loss with CPT | chicken DT40 Tdp1-/-;hTDP1 cells + 20 nM CPT, ATP luminescence, 48 h | Potency, µM (highest dose often 46.2 µM), for the others: top-dose activity change, negative = growth inhibition, usual class: inhibitors | 420,000 compounds, 12% hits; also: potency is read from the fitted curve at half-maximal effect; nearly all actives have a fitted effect of over 55% in size
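Cell growth measured by CellTiter-Glo luminescence after a minimum 48 h, 37 C compound exposure with 20 nM CPT in Tdp1-knockout DT40 cells stably expressing hTDP1, seeded 400/well; qHTS titration format.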
CtBP-E1A inh = inhibitors of CtBP/E1A interaction; AlphaScreen GST-E1A/His-CtBP binding, 1536-well; hits give low values; activity change, % (test concentration not listed); 340,000 compounds, 0.49% hits; in the data active = activity change below about -65%; inconclusive = mostly about -30% to -63%
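Protein mix (5X: 125 nM each GST-E1A, His-CtBP) was incubated with pinned compound 2 h at 37 deg C in dark, in 50 mM Tris pH 8.0 buffer with 300 mM NaCl. Glutathione donor and nickel acceptor beads followed; AlphaScreen signal read after 1 h.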
Six1-Eya2 blk = inhibitors of human Six1/Eya2 interaction; Q15475+O00167; AlphaScreen GST-Six1/His-Eya2 binding, biochemical; hits give low values; activity change, % (no concentration beside the values); 360,000 compounds, 0.56% hits; AID 651725; in the data active = activity change below about -65%; inconclusive = mostly about -30% to -63%
Target sequence (O00167 whole entry, looked up): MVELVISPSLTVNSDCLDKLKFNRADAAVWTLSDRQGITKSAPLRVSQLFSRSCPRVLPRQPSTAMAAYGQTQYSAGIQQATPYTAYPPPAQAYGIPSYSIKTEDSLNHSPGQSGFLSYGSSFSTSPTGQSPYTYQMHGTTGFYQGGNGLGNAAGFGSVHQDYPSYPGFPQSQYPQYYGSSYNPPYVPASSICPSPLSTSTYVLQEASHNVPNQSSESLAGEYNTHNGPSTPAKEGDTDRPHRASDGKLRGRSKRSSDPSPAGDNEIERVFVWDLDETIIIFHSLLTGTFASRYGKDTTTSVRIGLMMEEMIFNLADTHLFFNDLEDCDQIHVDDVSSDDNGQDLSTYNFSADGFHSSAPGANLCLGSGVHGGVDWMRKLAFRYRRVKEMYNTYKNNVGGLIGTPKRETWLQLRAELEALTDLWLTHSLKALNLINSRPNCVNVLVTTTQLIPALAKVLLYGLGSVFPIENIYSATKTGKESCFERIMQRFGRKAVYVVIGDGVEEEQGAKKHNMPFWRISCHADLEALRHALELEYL
Target sequence (Q15475 whole entry, looked up): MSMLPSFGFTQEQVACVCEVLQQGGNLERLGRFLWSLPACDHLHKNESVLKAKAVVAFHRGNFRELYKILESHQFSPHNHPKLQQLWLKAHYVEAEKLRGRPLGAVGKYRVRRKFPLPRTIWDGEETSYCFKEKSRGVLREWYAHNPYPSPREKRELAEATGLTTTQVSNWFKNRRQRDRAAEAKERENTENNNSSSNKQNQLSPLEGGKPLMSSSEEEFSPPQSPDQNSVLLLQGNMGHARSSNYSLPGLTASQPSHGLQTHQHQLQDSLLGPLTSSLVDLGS
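Six1/Eya2 binding was read as AlphaScreen signal after compounds were pinned into GST-Six1 plus His-tagged Eya2 (5X stock 250/500 nM) in pH 8.0 Tris/NaCl/TCEP buffer, beads added, then incubated 1 h, 37 C, dark.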
DT40 TDP1 no CPT = qHTS for Inhibitors of human tyrosyl-DNA phosphodiesterase 1 (TDP1): qHTS in cells in absence of CPT | DT40 Tdp1-/- hTDP1 cells, no CPT, ATP luminescence, 48 h | AID 686978, 2013 | Potency, µM (highest dose often 46.2 µM), for the others: at the highest dose activity change, negative = growth inhibition, actives largely listed as inhibitors | 420,000 compounds, 15% hits; also: potency is read from the fitted curve at half-maximal effect; nearly all actives have a fitted effect of over 55% in size
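Readout: luminescence from CellTiter-Glo after 30 min in the dark at RT. Cells: DT40 Tdp1-/- with stable hTDP1, 400/well. Exposure: compounds alone, ≥48 hr, 37 °C.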
IL1B secr inh = blocks inflammasome-driven IL-1 beta release. THP-1 LPS/ATP IL-1B secretion, AlphaLISA, 16 h; hits give low values. activity change, % at 57.5 µM. 360,000 compounds, 4.7% hits; in the data active = activity change below about -50%; inconclusive = mostly about -30% to -49%
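THP-1 cells pretreated 1 hr with compounds (up to 57.5 uM final), then stimulated with LPS (250 ng/mL final) plus ATP (1.25 mM final); secreted IL-1B measured by AlphaLISA after 16 hr, decreased signal indicating inhibition.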
TDP1 block = TDP1 (human) enzyme inhibition | recombinant TDP1, AlphaScreen DNA substrate cleavage | Potency, µM (series often up to 130 µM), for inactives: at the highest dose activity change, negative = inhibition, most hits filed as inhibitors | 350,000 compounds, 0.28% hits; also: potency is read from the fitted curve at half-maximal effect; nearly all actives have a fitted effect of over 40% in size
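E. coli-derived human Tdp1, 1 nM final. Cpd preinc 15 min RT; substrate 15 nM final, 5 min RT; AS bead mix 10 ug/ml final, 10 min RT. Signal loss = tyrosine-FITC cleavage. No-enzyme wells = max signal.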
The depositor's hits bear a star; [ ] = remark or other dose. Sampled rows, rich in hits. Any-hit rate of the full collection: about 18%. Unless noted, calls follow the shape of the dose curve; as a rule, active = well fitted curve in the direction sought with a large enough effect; inconclusive = small, poorly fitted or top-dose-only effect, or another doubt; inactive = no such curve, though single readings can be large; an effect the other way counts as inactive or inconclusive. % is scaled to controls: 0 for no effect and ±100 for the full control effect.

Screening O=C(O)c1ccc2c(c1)OCCOCCOCCOCCOCCO2 returned DT40 TDP1 CPT 5%, CtBP-E1A inh 9, Six1-Eya2 blk 18, DT40 TDP1 no CPT 1% and IL1B secr inh 18.
`CC(C)C(=O)N1CCN(c2ccc(NC(=O)COc3ccccc3[N+](=O)[O-])cc2)CC1` gave DT40 TDP1 CPT 15µM*, CtBP-E1A inh -18, Six1-Eya2 blk -12, DT40 TDP1 no CPT 18µM*, IL1B secr inh -90* and TDP1 block -2%.
`COc1cc(-c2noc(C)c2C#CC2(O)CCCCC2)cc(OC)c1OC` gave DT40 TDP1 CPT inconclusive, CtBP-E1A inh 1, Six1-Eya2 blk -1, DT40 TDP1 no CPT 21µM* and IL1B secr inh inconclusive.
Fc1ccc(Nc2nnc(C(F)(F)F)s2)cc1 was read as DT40 TDP1 CPT -13%, CtBP-E1A inh 8, Six1-Eya2 blk 11, DT40 TDP1 no CPT -27%, IL1B secr inh -69* and TDP1 block 4%.
Screening Cc1ccc(NC(=O)Cc2nc(-c3c[nH]c(C(=O)N4CCCC4)c3)cs2)c(C)c1 returned DT40 TDP1 CPT inconclusive, Six1-Eya2 blk -2, DT40 TDP1 no CPT inconclusive, IL1B secr inh 14 and TDP1 block 5%.
For C#CCN1C=CC(=O)[C@@H](OC(=O)Nc2ccc(Br)cc2)[C@H]1c1ccccc1Br the results were DT40 TDP1 CPT inconclusive, CtBP-E1A inh 2, Six1-Eya2 blk 0, DT40 TDP1 no CPT inconclusive and IL1B secr inh -25.
Screening CCC(CC)C(=O)N1CCc2cc(OC)c(OC)cc2C1COc1ccc2c(C)cc(=O)oc2c1 (stereo not drawn) returned DT40 TDP1 CPT inconclusive, DT40 TDP1 no CPT 16µM* and TDP1 block 0%.
CCOC(=O)C1=C(O)c2ccccc2C(=O)/C1=C\c1ccc(CC)cc1 was read as DT40 TDP1 CPT 21µM*, CtBP-E1A inh -9, Six1-Eya2 blk -13, DT40 TDP1 no CPT 21µM*, IL1B secr inh inconclusive and TDP1 block 5%.
Cc1ccc(C)c(N2CCN(CCCNC(=O)Cn3c(=O)c4cccn4c4cccnc43)CC2)c1 was read as DT40 TDP1 CPT 21µM*, CtBP-E1A inh 0, Six1-Eya2 blk -5, DT40 TDP1 no CPT inconclusive, IL1B secr inh inconclusive and TDP1 block 6%.
Screening CCc1cccc(NC(=O)Cn2c(=O)n3nc(-c4cccc(F)c4)nc3c3ccccc32)c1 returned DT40 TDP1 CPT 3.7µM*, DT40 TDP1 no CPT 4.6µM* and TDP1 block 3%.
CCN(CC)CCn1c(O)c(N=O)c2ccccc21 was read as DT40 TDP1 CPT -5%, CtBP-E1A inh 2, Six1-Eya2 blk 3, DT40 TDP1 no CPT -16%, IL1B secr inh 11 and TDP1 block 0%.
`Cc1ccc(S(=O)(=O)N[C@H]2COC(=O)CC=C[C@@H](C)[C@H]3C=C[C@H](O)[C@@H](COC(=O)CC=C[C@H]2C)O3)cc1` gave TDP1 block 2%[21 µM].
For Cc1ccccc1COC(=O)c1cc([N+](=O)[O-])ccc1N1CCOCC1 the results were DT40 TDP1 CPT inconclusive, CtBP-E1A inh -11, Six1-Eya2 blk -21, DT40 TDP1 no CPT inconclusive, IL1B secr inh 15 and TDP1 block 5%.
For CCCNC(=O)c1ccc(S(N)(=O)=O)cc1 the results were DT40 TDP1 CPT -7%, CtBP-E1A inh 2, Six1-Eya2 blk 7, DT40 TDP1 no CPT -6%, IL1B secr inh 25 and TDP1 block 9%.
Screening CCOC(=O)c1c(C)[nH]c(C)c1S(=O)(=O)N1CCC(C(=O)NCc2cccc(OC)c2)CC1 returned DT40 TDP1 CPT 11%, DT40 TDP1 no CPT 4% and TDP1 block 5%.
C=C(C)C1Cc2c(C)nn(-c3ccccn3)c2C1 (stereo not drawn) was read as DT40 TDP1 CPT inconclusive, CtBP-E1A inh 1, Six1-Eya2 blk 14, DT40 TDP1 no CPT inconclusive, IL1B secr inh 6 and TDP1 block 6%.
For COc1ccc2nc(NC(=O)c3ccccc3O)sc2c1 the results were DT40 TDP1 CPT -22%, CtBP-E1A inh 1, Six1-Eya2 blk 3, DT40 TDP1 no CPT inconclusive and IL1B secr inh -2.
O=C1Nc2ccccc2-n2nnnc2C1N1CCN(c2ccc(C(F)(F)F)cn2)CC1 (stereo not drawn) was read as DT40 TDP1 CPT 16µM*, CtBP-E1A inh -1, Six1-Eya2 blk -2, DT40 TDP1 no CPT 21µM* and IL1B secr inh 21.
Cc1nn(C)c2c1c(-c1ccccc1)cc(=O)n2C(C)C(=O)NCc1ccc(F)cc1 (stereo not drawn) was read as DT40 TDP1 CPT inconclusive, DT40 TDP1 no CPT inconclusive and TDP1 block 5%.
`COc1ccc(OC)c(CCNC(=O)c2nc(-c3ccc(Cl)cc3)n3c2CCCCC3)c1` gave DT40 TDP1 CPT 10µM*, DT40 TDP1 no CPT 9.2µM* and TDP1 block 14%.
`O=C(NNC(=O)C1CC1c1ccccc1)c1ccccc1[N+](=O)[O-]` (stereo not drawn) gave DT40 TDP1 CPT -26%, CtBP-E1A inh 11, Six1-Eya2 blk 5, DT40 TDP1 no CPT -23%, IL1B secr inh -9 and TDP1 block -2%.
Cc1cccc(NC(=O)CN(C)S(=O)(=O)c2cccc3cccnc23)c1C was read as DT40 TDP1 CPT inconclusive, Six1-Eya2 blk -2, DT40 TDP1 no CPT inconclusive and IL1B secr inh -16.
For Cc1ccc(CCNC(=O)CCCn2nc(C)c3c(C)n(-c4ccccc4)nc3c2=O)cc1 the results were DT40 TDP1 CPT 21µM*, DT40 TDP1 no CPT 21µM* and TDP1 block 6%.
`CC(=O)n1cc(Nc2ccc([N+](=O)[O-])cc2)c2ccccc21` gave DT40 TDP1 CPT inconclusive, Six1-Eya2 blk 3, DT40 TDP1 no CPT inconclusive, IL1B secr inh 17 and TDP1 block 8%.
`O=C(CSc1nc(C2CC2)nc2ccccc12)Nc1ccccc1N1CCOCC1` gave DT40 TDP1 CPT inconclusive, CtBP-E1A inh 3, Six1-Eya2 blk -1, DT40 TDP1 no CPT inconclusive, IL1B secr inh -76* and TDP1 block -1%.
`NC(=S)N/N=C/c1ccc(-c2ccc(SC(F)F)cc2)o1` gave DT40 TDP1 CPT 3.7µM*, CtBP-E1A inh -5, Six1-Eya2 blk -3, DT40 TDP1 no CPT 5.2µM*, IL1B secr inh -30 and TDP1 block 10%.
Screening CCCc1nc2c3ccccc3ccn2c1Cc1ccc(OC)cc1C returned DT40 TDP1 CPT 18µM*, CtBP-E1A inh -13, Six1-Eya2 blk 1, DT40 TDP1 no CPT inconclusive and IL1B secr inh -12.
